# Results published in article PMC7862700, “An all-to-all approach to the identification of sequence-specific readers for epigenetic DNA modifications on cytosine”.
# Legend:
# Test in all cases: DAPPL (digital affinity profiling via proximity ligation, sequencing); 10 mM Tris-HCl pH 7.5, 50 mM NaCl, 1 mM DTT, 4% glycerol, room temperature, 30 min; GST-TFs on glutathione beads, 16-mer random dsDNA library, 0.1% formaldehyde crosslink after washing; high values mean tight binding
# Details in all cases: protein: recombinant; tags: N-terminal GST; dsDNA, one strand shown
# [1] = target: T1, FLI1 (Homo sapiens, UniProt Q01543 1-452)
# T1 sequence: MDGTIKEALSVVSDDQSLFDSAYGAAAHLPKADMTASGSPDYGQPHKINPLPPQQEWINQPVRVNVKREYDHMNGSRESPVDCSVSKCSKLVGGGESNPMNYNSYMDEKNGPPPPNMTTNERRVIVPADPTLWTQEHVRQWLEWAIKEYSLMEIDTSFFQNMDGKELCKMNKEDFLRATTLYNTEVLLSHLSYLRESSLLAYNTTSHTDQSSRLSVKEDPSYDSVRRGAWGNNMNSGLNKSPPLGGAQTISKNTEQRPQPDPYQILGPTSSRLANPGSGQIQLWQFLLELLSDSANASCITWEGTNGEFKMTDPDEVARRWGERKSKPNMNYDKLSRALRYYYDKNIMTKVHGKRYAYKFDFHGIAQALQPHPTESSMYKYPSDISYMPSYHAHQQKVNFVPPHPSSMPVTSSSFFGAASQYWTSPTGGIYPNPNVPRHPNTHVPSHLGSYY
# Outline: (§1)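 Binding signal is defined as a hexamer's read frequency for one factor over its frequency for the tag-only sample. To obtain reads, GST-fused human transcription factors were expressed in yeast, captured on glutathione beads, barcoded with DNA and pooled with that sample. Pools met 200 nmole of a 16-mer random double-stranded DNA library in Tris/NaCl/DTT/glycerol buffer for 30 min at room temperature before washing, 0.1% formaldehyde crosslinking, proximity ligation (BsaI/T4 ligase, 1 h, 37 °C), PCR and Illumina NextSeq500 sequencing.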
# [2] = target: T2, ELK1 (Homo sapiens, UniProt P19419 1-428)
# T2 sequence: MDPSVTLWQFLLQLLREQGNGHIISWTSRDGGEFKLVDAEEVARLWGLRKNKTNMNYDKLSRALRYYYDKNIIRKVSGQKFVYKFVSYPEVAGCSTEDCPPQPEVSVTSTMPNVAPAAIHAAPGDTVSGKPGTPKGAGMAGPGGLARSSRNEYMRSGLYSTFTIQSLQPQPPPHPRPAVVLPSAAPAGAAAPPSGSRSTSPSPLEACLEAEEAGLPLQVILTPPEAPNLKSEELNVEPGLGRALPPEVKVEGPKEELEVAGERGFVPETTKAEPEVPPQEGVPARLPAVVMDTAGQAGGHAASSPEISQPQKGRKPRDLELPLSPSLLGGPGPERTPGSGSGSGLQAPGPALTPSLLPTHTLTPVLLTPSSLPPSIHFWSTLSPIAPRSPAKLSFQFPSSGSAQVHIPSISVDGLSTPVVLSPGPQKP
# Outline: as §1
# [3] = target: T3, GABPA (Homo sapiens, UniProt Q06546 1-454)
# T3 sequence: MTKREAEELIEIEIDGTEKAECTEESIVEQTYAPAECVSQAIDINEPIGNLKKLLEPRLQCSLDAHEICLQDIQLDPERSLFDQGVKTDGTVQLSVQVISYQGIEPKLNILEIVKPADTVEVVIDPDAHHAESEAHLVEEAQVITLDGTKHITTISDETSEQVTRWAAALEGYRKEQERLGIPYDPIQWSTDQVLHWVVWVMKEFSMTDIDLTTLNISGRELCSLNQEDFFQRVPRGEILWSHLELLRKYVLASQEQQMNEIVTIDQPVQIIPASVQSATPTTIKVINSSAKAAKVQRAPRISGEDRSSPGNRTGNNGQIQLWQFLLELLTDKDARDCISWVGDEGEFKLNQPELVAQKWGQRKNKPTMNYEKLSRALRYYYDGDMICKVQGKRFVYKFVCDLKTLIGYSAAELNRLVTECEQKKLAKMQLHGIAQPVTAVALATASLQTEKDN
# Outline: as §1
# [4] = target: T4, ERG (Homo sapiens, UniProt P11308 1-479)
# T4 sequence: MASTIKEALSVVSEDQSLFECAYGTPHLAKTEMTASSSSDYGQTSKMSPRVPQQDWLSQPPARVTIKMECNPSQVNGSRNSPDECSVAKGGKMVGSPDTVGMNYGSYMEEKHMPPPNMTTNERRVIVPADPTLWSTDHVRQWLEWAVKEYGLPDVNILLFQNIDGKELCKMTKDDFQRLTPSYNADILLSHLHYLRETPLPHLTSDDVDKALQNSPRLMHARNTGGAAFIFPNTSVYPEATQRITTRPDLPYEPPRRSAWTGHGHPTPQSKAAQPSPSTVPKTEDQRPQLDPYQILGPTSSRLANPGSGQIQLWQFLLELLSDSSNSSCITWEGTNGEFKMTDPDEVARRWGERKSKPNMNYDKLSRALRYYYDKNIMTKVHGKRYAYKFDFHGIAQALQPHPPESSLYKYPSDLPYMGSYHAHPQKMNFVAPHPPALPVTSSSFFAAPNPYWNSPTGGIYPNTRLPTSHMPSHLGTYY
# Outline: as §1
# [5] = target: ELF1 (Homo sapiens, UniProt P32519 1-619)
# Outline: as §1
# [6] = target: T5, EHF (Homo sapiens, UniProt Q9NZC4 1-300)
# T5 sequence: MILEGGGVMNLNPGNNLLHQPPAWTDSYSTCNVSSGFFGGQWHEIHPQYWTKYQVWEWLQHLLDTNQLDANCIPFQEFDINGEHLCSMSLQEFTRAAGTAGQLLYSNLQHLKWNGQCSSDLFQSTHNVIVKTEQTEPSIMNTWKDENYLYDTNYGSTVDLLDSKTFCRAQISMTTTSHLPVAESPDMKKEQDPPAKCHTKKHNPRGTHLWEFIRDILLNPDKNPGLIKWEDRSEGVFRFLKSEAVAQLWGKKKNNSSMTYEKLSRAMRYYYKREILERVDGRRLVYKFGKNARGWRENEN
# Outline: as §1
# [7] = target: SPI1 (Homo sapiens, UniProt P17947 1-270)
# Outline: as §1
# [8] = target: SPIB (Homo sapiens, UniProt Q01892 1-262)
# Outline: as §1
# [9] = target: T6, ELK3 (Homo sapiens, UniProt P41970 1-407)
# T6 sequence: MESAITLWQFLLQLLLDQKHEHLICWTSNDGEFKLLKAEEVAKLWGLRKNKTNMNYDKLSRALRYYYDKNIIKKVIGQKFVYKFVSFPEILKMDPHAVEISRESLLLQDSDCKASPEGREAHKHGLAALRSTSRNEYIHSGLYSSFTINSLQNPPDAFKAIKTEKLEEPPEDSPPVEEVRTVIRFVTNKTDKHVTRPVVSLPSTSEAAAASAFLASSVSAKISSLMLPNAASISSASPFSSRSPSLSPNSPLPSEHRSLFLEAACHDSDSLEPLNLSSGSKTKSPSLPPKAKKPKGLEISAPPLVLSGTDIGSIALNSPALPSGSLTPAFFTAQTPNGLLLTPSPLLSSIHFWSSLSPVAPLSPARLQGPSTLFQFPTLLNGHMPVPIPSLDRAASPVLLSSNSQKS
# Outline: as §1
# [10] = target: T7, FEV (Homo sapiens, UniProt Q99581 1-238)
# T7 sequence: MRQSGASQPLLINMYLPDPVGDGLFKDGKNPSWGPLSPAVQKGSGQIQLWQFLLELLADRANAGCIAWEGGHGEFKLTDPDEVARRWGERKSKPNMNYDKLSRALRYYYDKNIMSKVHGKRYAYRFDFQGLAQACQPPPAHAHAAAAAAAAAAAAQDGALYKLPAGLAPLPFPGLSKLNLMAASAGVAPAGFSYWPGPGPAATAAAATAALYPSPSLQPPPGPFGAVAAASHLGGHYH
# Outline: as §1
# [11] = target: ETV5 (Homo sapiens, UniProt P41161 1-510)
# Outline: as §1
# [12] = target: T8, SPIC (Homo sapiens, UniProt Q8N5J4 1-248)
# T8 sequence: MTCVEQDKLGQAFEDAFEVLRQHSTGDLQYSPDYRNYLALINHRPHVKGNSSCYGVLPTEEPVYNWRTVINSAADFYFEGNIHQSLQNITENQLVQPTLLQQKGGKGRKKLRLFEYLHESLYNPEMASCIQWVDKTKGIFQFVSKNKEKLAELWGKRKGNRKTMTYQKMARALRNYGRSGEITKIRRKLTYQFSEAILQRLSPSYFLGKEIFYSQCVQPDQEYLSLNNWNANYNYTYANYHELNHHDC
# Outline: as §1
# [13] = target: ELF4 (Homo sapiens, UniProt Q99607 1-663)
# Outline: as §1
# [14] = target: ETV1 (Homo sapiens, UniProt P50549 1-477)
# Outline: as §1
# [15] = target: T9, ERF (Homo sapiens, UniProt P50548 1-548)
# T9 sequence: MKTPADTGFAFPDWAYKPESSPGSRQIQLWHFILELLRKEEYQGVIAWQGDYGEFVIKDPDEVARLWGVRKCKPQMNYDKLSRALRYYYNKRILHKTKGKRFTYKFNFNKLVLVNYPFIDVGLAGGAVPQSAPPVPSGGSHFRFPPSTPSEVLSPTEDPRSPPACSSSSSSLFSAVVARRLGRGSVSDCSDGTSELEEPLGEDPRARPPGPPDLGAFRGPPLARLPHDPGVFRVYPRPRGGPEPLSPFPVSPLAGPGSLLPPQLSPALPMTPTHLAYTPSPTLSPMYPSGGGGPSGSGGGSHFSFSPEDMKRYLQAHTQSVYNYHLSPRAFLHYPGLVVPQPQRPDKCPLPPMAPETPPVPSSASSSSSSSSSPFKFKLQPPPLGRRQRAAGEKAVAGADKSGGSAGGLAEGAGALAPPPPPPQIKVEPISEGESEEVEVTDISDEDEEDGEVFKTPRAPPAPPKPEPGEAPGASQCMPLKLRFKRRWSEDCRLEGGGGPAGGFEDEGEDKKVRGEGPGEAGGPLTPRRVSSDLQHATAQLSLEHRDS
# Outline: as §1
# [16] = target: T10, ETV3L (Homo sapiens, UniProt Q6ZN32 1-361)
# T10 sequence: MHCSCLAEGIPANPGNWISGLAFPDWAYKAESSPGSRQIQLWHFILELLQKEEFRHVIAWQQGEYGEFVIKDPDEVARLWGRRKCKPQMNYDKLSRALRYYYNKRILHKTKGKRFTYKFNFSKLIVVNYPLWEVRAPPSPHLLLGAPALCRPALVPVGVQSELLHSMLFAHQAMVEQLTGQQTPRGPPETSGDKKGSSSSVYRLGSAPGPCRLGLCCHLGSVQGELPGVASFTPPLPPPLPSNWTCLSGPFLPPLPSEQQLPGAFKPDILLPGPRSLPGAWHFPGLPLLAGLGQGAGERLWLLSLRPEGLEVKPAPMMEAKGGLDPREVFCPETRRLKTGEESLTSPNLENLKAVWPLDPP
# Outline: as §1
# [17] = target: T11, ETS2 (Homo sapiens, UniProt P15036 1-469)
# T11 sequence: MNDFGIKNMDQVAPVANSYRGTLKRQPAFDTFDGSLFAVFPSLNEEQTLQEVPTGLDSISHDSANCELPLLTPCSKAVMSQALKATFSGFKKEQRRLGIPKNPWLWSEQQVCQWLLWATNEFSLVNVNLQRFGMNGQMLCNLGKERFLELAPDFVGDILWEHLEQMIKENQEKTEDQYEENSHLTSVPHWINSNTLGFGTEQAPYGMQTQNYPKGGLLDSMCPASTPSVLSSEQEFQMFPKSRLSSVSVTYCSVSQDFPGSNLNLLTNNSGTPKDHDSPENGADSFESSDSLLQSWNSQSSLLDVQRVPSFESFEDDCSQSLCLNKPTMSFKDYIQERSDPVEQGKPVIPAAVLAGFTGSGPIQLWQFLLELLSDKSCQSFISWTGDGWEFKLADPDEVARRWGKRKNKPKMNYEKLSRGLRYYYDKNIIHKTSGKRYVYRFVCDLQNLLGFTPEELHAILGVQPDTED
# Outline: as §1
# [18] = target: T12, SPDEF (Homo sapiens, UniProt O95238 1-335)
# T12 sequence: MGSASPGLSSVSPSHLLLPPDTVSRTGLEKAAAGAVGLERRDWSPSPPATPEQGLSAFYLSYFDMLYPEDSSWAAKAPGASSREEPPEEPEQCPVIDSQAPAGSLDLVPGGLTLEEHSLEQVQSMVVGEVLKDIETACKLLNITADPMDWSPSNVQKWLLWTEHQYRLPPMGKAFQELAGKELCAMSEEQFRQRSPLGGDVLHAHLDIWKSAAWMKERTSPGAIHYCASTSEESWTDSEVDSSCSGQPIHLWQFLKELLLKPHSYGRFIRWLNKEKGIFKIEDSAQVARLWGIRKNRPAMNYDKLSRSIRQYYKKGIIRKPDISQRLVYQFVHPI
# Outline: as §1
# [19] = target: T13, ETV3 (Homo sapiens, UniProt P41162-2 1-143)
# T13 sequence: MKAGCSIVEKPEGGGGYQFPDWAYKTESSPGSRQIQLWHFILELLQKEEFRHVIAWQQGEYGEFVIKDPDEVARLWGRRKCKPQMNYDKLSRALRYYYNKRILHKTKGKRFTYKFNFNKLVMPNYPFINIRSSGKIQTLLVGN
# Outline: as §1
# [20] = target: ETV6 (Homo sapiens, UniProt P41212 1-452)
# Outline: as §1
# Chain of ELF1 (P32519 whole entry): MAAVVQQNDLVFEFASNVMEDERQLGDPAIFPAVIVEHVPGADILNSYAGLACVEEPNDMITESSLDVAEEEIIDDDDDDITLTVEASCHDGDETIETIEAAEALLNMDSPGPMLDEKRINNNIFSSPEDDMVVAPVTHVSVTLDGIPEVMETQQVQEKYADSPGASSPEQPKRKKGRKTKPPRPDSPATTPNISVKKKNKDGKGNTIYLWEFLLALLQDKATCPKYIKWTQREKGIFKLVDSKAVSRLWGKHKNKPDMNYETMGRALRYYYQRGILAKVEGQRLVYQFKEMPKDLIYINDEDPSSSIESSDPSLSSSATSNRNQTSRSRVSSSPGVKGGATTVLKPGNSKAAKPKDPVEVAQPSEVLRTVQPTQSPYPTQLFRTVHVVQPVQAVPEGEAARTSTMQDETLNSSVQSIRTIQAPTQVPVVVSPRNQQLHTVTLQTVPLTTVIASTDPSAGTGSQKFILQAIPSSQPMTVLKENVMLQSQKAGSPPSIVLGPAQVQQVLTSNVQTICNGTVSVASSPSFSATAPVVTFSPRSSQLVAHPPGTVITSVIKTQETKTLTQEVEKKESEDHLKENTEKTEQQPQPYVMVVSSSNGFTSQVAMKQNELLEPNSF
# Chain of ETV6 (P41212 whole entry): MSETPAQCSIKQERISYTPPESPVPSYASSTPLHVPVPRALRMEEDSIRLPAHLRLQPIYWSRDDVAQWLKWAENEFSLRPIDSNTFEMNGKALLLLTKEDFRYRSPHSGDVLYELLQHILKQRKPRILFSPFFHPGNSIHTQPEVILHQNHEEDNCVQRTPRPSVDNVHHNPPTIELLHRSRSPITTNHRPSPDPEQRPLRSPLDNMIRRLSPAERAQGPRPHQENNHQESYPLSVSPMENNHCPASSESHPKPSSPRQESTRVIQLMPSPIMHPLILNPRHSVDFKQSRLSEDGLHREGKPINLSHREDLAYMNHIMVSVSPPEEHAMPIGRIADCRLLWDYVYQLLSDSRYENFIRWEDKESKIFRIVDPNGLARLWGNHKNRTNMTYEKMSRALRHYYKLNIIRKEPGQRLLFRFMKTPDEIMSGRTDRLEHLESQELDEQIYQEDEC
# Chain of ELF4 (Q99607 whole entry): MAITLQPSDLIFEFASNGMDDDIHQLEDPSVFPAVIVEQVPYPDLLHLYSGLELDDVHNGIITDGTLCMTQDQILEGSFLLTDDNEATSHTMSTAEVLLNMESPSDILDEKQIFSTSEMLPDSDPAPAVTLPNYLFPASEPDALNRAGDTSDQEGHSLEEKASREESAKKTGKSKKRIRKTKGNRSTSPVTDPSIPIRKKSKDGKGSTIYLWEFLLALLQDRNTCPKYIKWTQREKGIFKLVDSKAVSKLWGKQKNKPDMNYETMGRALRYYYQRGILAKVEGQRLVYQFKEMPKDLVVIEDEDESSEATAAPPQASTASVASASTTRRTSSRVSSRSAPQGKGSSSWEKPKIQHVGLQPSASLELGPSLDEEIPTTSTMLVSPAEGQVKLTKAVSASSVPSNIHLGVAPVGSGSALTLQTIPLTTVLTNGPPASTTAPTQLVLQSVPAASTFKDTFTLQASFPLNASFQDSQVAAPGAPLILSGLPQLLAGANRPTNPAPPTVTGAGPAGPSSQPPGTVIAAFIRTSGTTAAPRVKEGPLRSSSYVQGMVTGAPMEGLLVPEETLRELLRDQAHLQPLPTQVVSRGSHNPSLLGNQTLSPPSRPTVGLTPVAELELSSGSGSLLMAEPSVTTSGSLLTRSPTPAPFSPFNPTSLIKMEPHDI
# Chain of ETV1 (P50549 whole entry): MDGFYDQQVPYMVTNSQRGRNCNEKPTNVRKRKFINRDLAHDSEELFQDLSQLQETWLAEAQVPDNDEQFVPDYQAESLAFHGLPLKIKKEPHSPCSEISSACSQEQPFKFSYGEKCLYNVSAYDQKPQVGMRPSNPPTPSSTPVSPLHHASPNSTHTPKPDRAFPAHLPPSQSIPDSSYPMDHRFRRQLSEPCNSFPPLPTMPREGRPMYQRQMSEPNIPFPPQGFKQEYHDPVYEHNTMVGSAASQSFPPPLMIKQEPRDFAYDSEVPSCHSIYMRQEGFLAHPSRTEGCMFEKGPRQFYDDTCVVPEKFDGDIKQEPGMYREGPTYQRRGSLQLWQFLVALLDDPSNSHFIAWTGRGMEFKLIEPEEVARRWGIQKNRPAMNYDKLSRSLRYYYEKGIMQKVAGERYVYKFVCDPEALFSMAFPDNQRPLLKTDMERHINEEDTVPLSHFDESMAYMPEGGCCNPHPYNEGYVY
# Chain of ETV5 (P41161 whole entry): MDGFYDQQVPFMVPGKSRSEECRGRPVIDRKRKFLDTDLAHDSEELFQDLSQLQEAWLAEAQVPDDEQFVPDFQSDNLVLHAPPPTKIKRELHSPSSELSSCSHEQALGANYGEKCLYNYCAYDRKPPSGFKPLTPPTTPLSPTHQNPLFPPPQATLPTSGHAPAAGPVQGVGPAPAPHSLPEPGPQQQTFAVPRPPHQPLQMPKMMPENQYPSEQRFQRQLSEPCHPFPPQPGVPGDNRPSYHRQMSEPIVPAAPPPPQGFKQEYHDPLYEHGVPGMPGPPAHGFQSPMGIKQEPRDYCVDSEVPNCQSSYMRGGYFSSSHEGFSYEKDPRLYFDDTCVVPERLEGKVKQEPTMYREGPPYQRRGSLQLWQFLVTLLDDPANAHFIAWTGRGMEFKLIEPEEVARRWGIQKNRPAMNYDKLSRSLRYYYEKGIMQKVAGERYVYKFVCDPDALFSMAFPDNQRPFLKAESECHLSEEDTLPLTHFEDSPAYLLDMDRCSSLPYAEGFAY
# Chain of SPIB (Q01892 whole entry): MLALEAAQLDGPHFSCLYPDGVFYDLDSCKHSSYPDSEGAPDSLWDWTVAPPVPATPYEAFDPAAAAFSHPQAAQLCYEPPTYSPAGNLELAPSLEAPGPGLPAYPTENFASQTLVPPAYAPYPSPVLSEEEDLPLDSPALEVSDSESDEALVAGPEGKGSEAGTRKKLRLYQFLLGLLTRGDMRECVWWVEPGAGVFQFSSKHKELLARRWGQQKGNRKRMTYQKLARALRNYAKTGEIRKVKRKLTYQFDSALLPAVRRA
sequence,measurement,setting,value
AAACCG,binding signal,[1],"1.05 fold enrichment (6-mer frequency, TF over GST control)"
same,binding signal,[2],"1.05 fold enrichment (6-mer frequency, TF over GST control)"
same,binding signal,[3],"1.07 fold enrichment (6-mer frequency, TF over GST control)"
same,binding signal,[4],"1.13 fold enrichment (6-mer frequency, TF over GST control)"
same,binding signal,[5],"1.12 fold enrichment (6-mer frequency, TF over GST control)"
same,binding signal,[6],"1.08 fold enrichment (6-mer frequency, TF over GST control)"
same,binding signal,[7],"1.25 fold enrichment (6-mer frequency, TF over GST control)"
same,binding signal,[8],"1.05 fold enrichment (6-mer frequency, TF over GST control)"
same,binding signal,[9],"1.09 fold enrichment (6-mer frequency, TF over GST control)"
same,binding signal,[10],"1.33 fold enrichment (6-mer frequency, TF over GST control)"
same,binding signal,[11],"1.07 fold enrichment (6-mer frequency, TF over GST control)"
same,binding signal,[12],"1.05 fold enrichment (6-mer frequency, TF over GST control)"
same,binding signal,[13],"1.07 fold enrichment (6-mer frequency, TF over GST control)"
same,binding signal,[14],"1.18 fold enrichment (6-mer frequency, TF over GST control)"
same,binding signal,[15],"1.1 fold enrichment (6-mer frequency, TF over GST control)"
same,binding signal,[16],"1.06 fold enrichment (6-mer frequency, TF over GST control)"
same,binding signal,[17],"1 fold enrichment (6-mer frequency, TF over GST control)"
same,binding signal,[18],"1.11 fold enrichment (6-mer frequency, TF over GST control)"
same,binding signal,[19],"1.08 fold enrichment (6-mer frequency, TF over GST control)"
same,binding signal,[20],"1.05 fold enrichment (6-mer frequency, TF over GST control)"
